Platelet DG rel – modulates dense granule release in human platelets; human platelet-rich plasma, SFLLRN dense granule ATP release, luminescence; inhibition, %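 (compounds screened at 7.5 µM in platelet-rich plasma)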; actives 0.22% (n = 300,000);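 active means mean replicate score, as percent of positive control, at or above 50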
TRAIL sens C8 – caspase-8 TRAIL sensitization | inhibition (viability loss, TRAIL sensitization), % at 10 µM | actives 1% (n = 360,000) | NB7+C8 cells + TRAIL, ATPlite viability luminescence | AID 624354;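 active means compounds causing at least 50% loss of cell viability in the single-dose screen, relative to plate controls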
TROY signal inh – TROY signaling inhibition; Q293 LMP1-TROYcd NF-kB luciferase reporter, 4 h; inhibition, % at 10 µM; actives 0.98% (n = 360,000);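 active means compounds whose plate-normalised and pattern-corrected inhibition of the luciferase reporter signal at the single screening dose is 50% or more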
HSP90 inh – blocks HSP90-mediated luciferase refolding in reticulocyte lysate; Rabbit reticulocyte lysate, luciferase refolding luminescence, 3 h; actives 0.91% (n = 290,000); inhibition, % at 5.6 µM; AID 1789;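 active means inhibition above the screen-wide mean plus 3 SD, computed separately per campaign, cut at about 16% in these data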;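 further: inhibitors lower the luminescence because luciferase stays unfolded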
TWEAK-Fn14 inh – blocks TWEAK-Fn14 interaction in a reporter cell assay. actives 2% (n = 360,000). inhibition, % at 10 µM. TWEAK-stimulated Fn14 reporter cells, luciferase luminescence, 8 h. AID 1159606; in the data active means inhibition above about 50%
PPC-1+TRAIL kill – kills PPC-1 cancer cells in the presence of TRAIL | PPC-1 cells + TRAIL, ATPLite viability luminescence | cell killing (% activity), % at 4 µM or 5 µM | actives 0.41% (n = 220,000) | AID 1443;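 active means cell killing above 50% in the first pass at 4 µM, then a duplicate retest at 5 µM averaging 50% or more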
Large screens that a line does not name were inactive; ! = not confirmed by another sample. Shown are actives, neighbours in structure and some others; about 3.5% of the full set was active somewhere.

Nc1cc2ccncc2c2ccccc12	TROY signal inh 56.7, TWEAK-Fn14 inh 82.7
COc1ccc(-c2c(C(F)(F)F)[nH]n3c(=O)cc(-c4ccccc4)nc23)cc1	TROY signal inh 51
CC(C)COc1ccc(C(=O)Nc2ccc(NC(=O)c3ccco3)c(Cl)c2)cc1	Platelet DG rel 50
CC1(C(=O)NS(=O)(=O)c2cccc(F)c2)CCN1C(=O)C1CCCCC1 (stereo not given)	none (no result: Platelet DG rel, HSP90 inh, PPC-1+TRAIL kill)
CN1/C(=C\C(=S)NC(=O)c2ccc([N+](=O)[O-])cc2)C(C)(C)c2ccccc21	TWEAK-Fn14 inh 58
CC(=O)C1=C(c2cccc([N+](=O)[O-])c2)N(C(C)=O)n2c(C)nnc2S1	TWEAK-Fn14 inh 59.9
O=C1CC(C(=O)NC2CCCCC2)C2(CCCCC2)O1 (stereo not given)	none
Nc1ccc(C(=O)NNC(=O)C2COc3ccccc3O2)cc1[N+](=O)[O-] (stereo not given)	none (no result: HSP90 inh, PPC-1+TRAIL kill)
CCCCCCCCCCOC(=O)Cn1c(COc2ccc(OC)cc2)[n+](C)c2ccccc21	TROY signal inh 65.2!, TWEAK-Fn14 inh 61.6 (no result: PPC-1+TRAIL kill)
Cc1cc(C)n(-c2nc3ccccc3c(=O)n2OCC(N)=O)n1	none
N=C1SCC(=O)N1c1ncc(Cc2ccccc2Cl)s1	TWEAK-Fn14 inh 100
Brc1ccc(-c2cn3cccnc3n2)cc1	none (no result: Platelet DG rel)
CC1=C(C(=O)N(C)C)C(c2ccc(C)s2)NC(=S)N1 (stereo not given)	none
CC(=O)c1ccccc1OC(=O)COc1ccc(Cl)cc1C	none (no result: TRAIL sens C8, TROY signal inh, TWEAK-Fn14 inh)
O=C(Nc1ccc2c(c1)OCO2)C1CC(=O)N(c2ccccc2)C1 (stereo not given)	none (no result: PPC-1+TRAIL kill)
COc1ccc(NC(=O)C2(C)Cc3c(-c4ccc(N(C)C)cc4)ccnc3O2)cc1 (stereo not given)	none (no result: Platelet DG rel, HSP90 inh, PPC-1+TRAIL kill)
O=S(=O)(NCC(Nc1ccc(Cl)cc1)c1ccccc1)c1ccc(Cl)cc1 (stereo not given)	TROY signal inh 51.4, TWEAK-Fn14 inh 69.1
CC1=CC(C)(C)Nc2ccc(OC(=O)CCN3C(=O)c4ccccc4C3=O)cc21	TWEAK-Fn14 inh 96
Oc1ccccc1/C=N/NC(=S)NCCc1ccccc1	TWEAK-Fn14 inh 93 (no result: PPC-1+TRAIL kill)
Cn1c(=O)n(C)c2cc([N+](=O)[O-])c(N3CCN(S(=O)(=O)c4ccc5ccccc5c4)CC3)cc21	none
CCN1CCN(C(C(=O)NC2CCCCC2)c2ccnc3ccccc23)CC1 (stereo not given)	none (no result: Platelet DG rel, HSP90 inh, PPC-1+TRAIL kill)
COC(=O)c1ccc(NCc2c(O)ccc(O)c2Br)cc1Cl	TWEAK-Fn14 inh 80 (no result: Platelet DG rel, HSP90 inh, PPC-1+TRAIL kill)
Cc1cccc(Cc2cnc(N3C(=N)SC(C)C3=O)s2)c1 (stereo not given)	TROY signal inh 67
CCCCCCN1CCN(C2CN(Cc3cn(CCCC(=O)OC)nn3)S(=O)(=O)C2)CC1 (stereo not given)	none (no result: Platelet DG rel, HSP90 inh, PPC-1+TRAIL kill)
COc1cc(/C=C2/C(=O)ON=C2C)cc(Cl)c1O	none (no result: PPC-1+TRAIL kill)
CC1=NOC(=O)/C1=C\c1ccc(-c2ccc(Br)cc2)o1	TROY signal inh 73.0, TWEAK-Fn14 inh 64.4 (no result: PPC-1+TRAIL kill)
CCOc1ccccc1NC(=O)N1CCCc2ccccc21	TROY signal inh 74.9 (no result: PPC-1+TRAIL kill)
COc1ccc(NC(=O)CSc2nncc3ccccc23)cc1	none
CCC(=O)Nc1ccc(C(=O)OCc2ccc(Cl)c(Cl)c2)cc1	none
O=c1cc(-c2ccsc2)oc2ccc(-c3ccc4cc[nH]c4c3)cc12	none (no result: Platelet DG rel, HSP90 inh, PPC-1+TRAIL kill)
CCOc1cc(/C=C\[N+](=O)[O-])ccc1OCC(=O)Nc1ccccc1C	TRAIL sens C8 64
Cc1nc(C(=O)N2CCC(C)(C(=O)NS(=O)(=O)C3CC3)C2)c(C)o1 (stereo not given)	none (no result: Platelet DG rel, HSP90 inh, PPC-1+TRAIL kill)
Cc1oc(-c2ccccc2)nc1CSc1nc2c(c(=O)[nH]1)CCC2	none
Cc1csc2nc(CNC(=O)c3cccc(C(F)(F)F)c3)cn12	TWEAK-Fn14 inh 97 (no result: TROY signal inh)
COC(=O)c1cc(NC(=O)CN(c2ccccc2OC)S(=O)(=O)c2ccccc2)ccc1Cl	TWEAK-Fn14 inh 53
O=S(=O)(c1ccc(Cl)cc1)N1CCSC1c1ccco1 (stereo not given)	TROY signal inh 67
CC(C)CCNC(=O)C(c1ccc(O)cc1)N(Cc1cccs1)C(=O)C1COc2ccccc2O1 (stereo not given)	TWEAK-Fn14 inh 55
Cc1ccc(NC(=O)CN(C)CC(=O)Nc2ccccc2Oc2ccccc2)cc1	none
COc1ccc(N(C)S(=O)(=O)c2cccc(C(=O)N3CCN(c4cccc(C)c4C)CC3)c2)cc1	none (no result: Platelet DG rel, HSP90 inh, PPC-1+TRAIL kill)
COC(=O)C(NS(=O)(=O)c1ccc(C)cc1)c1ccccc1 (stereo not given)	none
COc1ccc(-c2noc(C3CCCN(C(=O)c4ccccc4)C3)n2)cc1 (stereo not given)	none
O=C(NC(=S)N1CCCc2ccccc21)c1ccco1	TROY signal inh 53, TWEAK-Fn14 inh 52
O=C(c1ccc(F)cc1F)N1CCN(c2ccccn2)CC1	none (no result: PPC-1+TRAIL kill)
COc1ccc(/C=C2\SC(=S)N(CCCC(=O)N3CCOCC3)C2=O)cc1	TWEAK-Fn14 inh 95 (no result: PPC-1+TRAIL kill)
CCC(=O)N1CCN(c2ccc(NC(=O)c3cc4ccccc4o3)cc2Cl)CC1	TRAIL sens C8 61, TROY signal inh 66, TWEAK-Fn14 inh 93
O=C1C(Cl)=C(NCCN2CCOCC2)C(=O)c2ccccc21	none (no result: PPC-1+TRAIL kill)
c1ccc(-c2cc(-c3nc4ccccc4[nH]3)c3ccccc3n2)cc1	TWEAK-Fn14 inh 54.9
CN(C)c1ccc(CNc2nc3cc(-c4ccc(F)cc4)sc3c(=O)n2C)cc1	none (no result: Platelet DG rel, HSP90 inh, PPC-1+TRAIL kill)
OC(c1ccccc1)c1ccncc1 (stereo not given)	none (no result: HSP90 inh, PPC-1+TRAIL kill)
Cc1ccc(S(=O)(=O)N2CCC(C(=O)N3Cc4ccccc4C3)CC2)cc1	none
CCOc1ccc(-c2nnc(SCc3nnc(-c4ccccc4)o3)n2-c2ccccc2F)cc1	TROY signal inh 61, TWEAK-Fn14 inh 52
